From PubChem
FMDV antiviral: High Throughput Screening for Foot and Mouth Disease Virus Antivirals | FMDV antiviral cell-based qHTS | Potency, µM (top dose mostly 57.9 µM), without a hit: at the top dose activity change, negative = inhibition, hits mostly inhibitors | actives 1.2% (n = 410,000); calls by dose curve; tested in HEK293T cells; further: read-out not given here; on the % scale 0 is the no-effect control and ±100 the full control effect; nearly all actives have a fitted effect of over 45% in size
Marburg entry inh: qHTS for inhibitors of binding or entry into cells for Marburg Virus; Marburg virus pseudotyped entry inhibition, cell reporter; Potency, µM (titrated, usually from 37.8 µM), without a hit: top-dose activity change, negative = inhibition, actives largely listed as inhibitors; actives 1.8% (n = 300,000); calls by dose curve; tested in HEK293 cells; further: on the % scale 0 is the no-effect control and ±100 the full control effect
RE007 growth inh: qHTS Assay for Inhibitors of the HIV-1 protein Vpr; S. pombe RE007 Vpr strain, BacTiter-Glo ATP luminescence, 24 h; Potency, µM (series often up to 92.2 µM), for inactives: at the highest dose activity change, negative = less growth, most hits filed as inhibitors; actives 0.21% (n = 360,000); active means well fitted falling curve with a large enough effect; inconclusive means small, poorly fitted or top-dose-only effect; inactive means no such curve, though single readings can be large or run the other way; further: on the % scale 0 is the no-effect control and ±100 the full control effect; nearly all actives have a fitted effect of over 50% in size
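Fission yeast RE007 carrying one integrated HIV-1 vpr copy, seeded at OD 0.01 in PMG+AL medium with 23 nL pinned compound. Grown 24 h at 30 degrees; viability read by BacTiter-Glo luminescence after 5 min.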
LASV entry inh: qHTS for Inhibitors of binding or entry into cells for Lassa Virus; Lassa virus pseudotype entry inhibition, cell reporter; Potency, µM (highest dose often 37.9 µM), without a hit: at the highest dose activity change, negative = inhibition, usual class: inhibitors; actives 1.2% (n = 300,000); AID 540256, 2011; calls by dose curve; tested in HEK293 cells; further: on the % scale 0 is the no-effect control and ±100 the full control effect; nearly all actives have a fitted effect of over 50% in size
Sm TGR block: qHTS Assay for the Inhibitors of Schistosoma Mansoni Peroxiredoxins | Schistosoma mansoni thioredoxin glutathione reductase (TGR), Q962Y6 | actives 3% (n = 360,000) | Potency, µM (top dose mostly 114 µM), for inactives: at the top dose activity change, negative = inhibition, hits mostly inhibitors | purified TGR, DTNB reduction, TNB absorbance 405 nm | AID 485364, 2010; further: on the % scale 0 is the no-effect control and ±100 the full control effect; nearly all actives have a fitted effect of over 60% in size
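First, TGR (20 nM dispensed) and NADPH were mixed with compound. Second, a 15 min room-temperature incubation followed. Third, further NADPH and then DTNB were added to start the reaction. Finally, TNB absorbance was monitored kinetically.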
HCV inhibitor: qHTS Assay for Inhibitors of Hepatitis C Virus (HCV). Huh7.5.1 HCVcc-Cre infection, luciferase reporter, 44 h. Potency, µM (doses to about 41.8 µM), for the others: at the top dose activity change, negative = inhibition, actives largely listed as inhibitors. actives 3.4% (n = 340,000). AID 651820, 2012; further: on the % scale 0 is the no-effect control and ±100 the full control effect
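Seed cells (1,000/well) for 4 h; treat with compound and infect with HCVcc-Cre, moi about 0.5. Incubate 44 h, then detect luciferase activity.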
HCV inh confirm: qHTS Assay for Inhibitors of Hepatitis C Virus (HCV): Confirmation Assay for Cherry-picked Compounds | shares compounds with HCV inhibitor | HCVcc-Cre infectious virus cell assay, luciferase, inhibition | Potency, µM (top dose mostly 41.8 µM), inactives show at the top dose activity, negative = inhibition, usual class: inhibitors | actives 78% (n = 640); further: nearly all actives have a fitted effect of over 80% in size
HCV cytotox: qHTS Assay for Inhibitors of Hepatitis C Virus (HCV): Cytotoxicity Counterscreen for Cherry-picked Compounds. HCV host cell line cytotoxicity counterscreen. shares compounds with HCV inhibitor. actives 22% (n = 640). AID 720576, 2013. Potency, µM (doses to about 41.8 µM), inactives show at the top dose activity change, negative = cytotoxicity, actives largely listed as inhibitors;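 further: 44 h compound exposure; on the % scale 0 is the no-effect control and ±100 the full control effect; nearly all actives have a fitted effect of over 55% in size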
Numbers without * were called inactive; ? = inconclusive; nt = no result shown; ! = a repeat was not active; [ ] = another dose, or the depositor's remark. Rows were chosen to be rich in hits. Some 7.2% of all compounds tested hit in one or more screens of this group. Unless noted, the call rests on the fitted dose curve; in most records, active means well fitted curve in the direction sought with a large enough effect; inconclusive means small, poorly fitted or top-dose-only effect, or another doubt; inactive means no such curve, though single readings can be large; an effect the other way counts as inactive or inconclusive. Potency means the concentration at half of the fitted maximal effect.

SMILES	FMDV antiviral	Marburg entry inh	RE007 growth inh	LASV entry inh	Sm TGR block	HCV inhibitor	HCV inh confirm	HCV cytotox
O=C(O)CSc1nc2ccccc2nc1Cc1ccccc1F	14.4%	18.4%[46.1 µM]	-4.2%	2.1%[46.1 µM]	29.7%	9.2%	nt	nt
C/C(=N\NC(=S)Nc1cc(S(=O)(=O)N2CCOCC2)ccc1Cl)c1ccccc1F	12.6µM*	?	6.6%	?	9.9%	?	22.3µM*	?
CC1(C)NC(=O)N(CC(=O)Nc2nc(-c3ccc(F)cc3)cs2)C1=O	8.1%	2.7%	-14.5%	6.0%	8.0%	3.55µM*	?	-5.3%
COc1ccc(-c2csc(NC(C)c3nc4cc(Cl)c(Cl)cc4n3CCCO)n2)cc1 (stereo unspecified)	-6.6%	nt	-0.6%	nt	nt	8.91µM*	12.5µM*	11.1%
C=C1C(=O)O[C@@]23[C@H]1CC[C@@H](C)[C@@H]2CC[C@@]1(C)O[C@@H]31	?	nt	-5.2%	nt	nt	2.82µM*	?	-12.2%
CSCCC(NS(=O)(=O)c1cccs1)C(=O)Nc1ccc(C)c(Cl)c1 (stereo unspecified)	6.4%	-22.3%[46.1 µM]	nt	-8.1%[46.1 µM]	5.4%	nt	nt	nt
Cc1ccc(Sc2ccc(N3CCC(C(=O)Nc4ccc(C)c(F)c4)CC3)nn2)cc1	10.3%	-2.8%[46.1 µM]	nt	-0.7%[46.1 µM]	2.7%	nt	nt	nt
Cc1ccc(-n2nc3c(N4CCC(C(=O)N5CCN(C)CC5)CC4)nnc(C)c3c2C)cc1	8.1%	nt	-5.0%	nt	-0.9%	4.47µM*	15.8µM*	21.0%
COc1ccc(Oc2ncc3ncc(=O)n(C[C@H]4CCCO4)c3n2)cc1	-6.3%	nt	nt	nt	nt	nt	nt	nt
O=C1N=C2C=CC=CC2c2ccccc21 (stereo unspecified)	nt	16.6%	nt	nt	nt	nt	nt	nt
O=C(c1cn(-c2ccccc2)nc1-c1cccc([N+](=O)[O-])c1)N1CCCCC1	-7.0%	1.8%[46.1 µM]	-11.6%	-29.9%	nt	?	11.2µM*	26.1%
CC(Sc1nnc(-c2cccnc2)o1)C(=O)NC1CCCC1 (stereo unspecified)	-11.9%	-27.6%	-13.5%	4.2%	-4.7%	12.7%	nt	nt
CCCCSc1nc2sc3c(c2c(=O)n1-c1ccccc1)CCN(C)C3	-29.3%	nt	7.7%	nt	-0.5%	?	12.5µM*	21.1%
CC#CC[N+](C)(C)CCCCCCCCCCCC	12.6µM*	10.3µM*	?	?	3.8%	5.01µM*	14.1µM*	-41.5%
CCOc1ccc(C(=O)C(CCC(CN(C)C)C(=O)c2ccc(OCC)cc2)CN(C)C)cc1 (stereo unspecified)	15.8µM*	1.03µM*	29.1%	4.11µM*	15.8µM*	3.16µM*	7.91µM*	7.91µM*
COc1ccc(Br)cc1/C=C/C(=O)Nc1ccc(C)cc1	-6.7%	?	-5.5%	?	-8.8%	?	7.05µM*	7.7%
Cc1cccc2c1-c1sc(C(=O)NCCCN3CCC(C)CC3)cc1CO2	-10.5%	nt	0.0%	nt	1.4%	5.01µM*	25µM*	-5.2%
Cc1ccccc1OCCNc1cc(N2CCNCC2)ccc1[N+](=O)[O-]	nt	nt	nt	nt	0.1%	nt	nt	nt
Cc1cccc(C)c1OCC(O)CNC(C)C (stereo unspecified)	5.8%	7.7%	17.3%	16.8%	2.3%	13.1%	nt	nt
CC(C)(C)c1csc(NC(=O)CSc2nc3ccccc3c(=O)[nH]2)n1	-24.7%	-5.2%	-5.1%	8.5%	0.1%	14.6%	nt	nt
O=C(NCC1Cc2cccc(-c3ccccn3)c2O1)c1cnn2cccnc12 (stereo unspecified)	2.7%	nt	nt	nt	nt	nt	nt	nt
CCN1CCN(CCCOc2ccc(-c3ccccc3)cc2)CC1	nt	?	-6.7%	-27.4%	1.0%	2.82µM*	14.1µM*	-19.1%
CCCCn1c(SCn2nnc3ccccc3c2=O)nc2cc(S(N)(=O)=O)ccc21	nt	1.2%	-7.1%	-4.3%	-13.7%	?	0.0011µM*	-3.4%
O=C(O)c1ccc(/C=N/NC(=O)c2cc3ccccc3cc2O)cc1	3.3%	0.8%	-1.0%	0.9%	nt	-8.3%	nt	nt
O=C(NCC1CCCN(Cc2cccc(C(F)(F)F)c2)C1)c1ccc(F)cc1 (stereo unspecified)	-28.1%	nt	-10.9%	nt	3.9%[57.1 µM]	16.1%	nt	nt
SMILES	FMDV antiviral	Marburg entry inh	RE007 growth inh	LASV entry inh	Sm TGR block	HCV inhibitor	HCV inh confirm	HCV cytotox
COC(=O)/C(C#N)=C\c1c(OC)[nH]c2ccccc12	-12.4%	nt	6.5%	nt	-10.9%	3.98µM*	11.2µM*	23.0%
CCOc1ccc(N2CC(NC(=O)Cc3ccccc3)CC2=O)cc1 (stereo unspecified)	43.9%	nt	nt	-5.7%[46.1 µM]	0.6%	nt	nt	nt
CNc1ccc(Br)cc(C(=O)/C=C/c2cc(OC)ccc2OC)c1=O	20µM*	?	-13.5%	?	3.16µM*	5.01µM*	?	-27.4%
CCOc1cc2sc(N3CCC(C(=O)Nc4ccc(C)cc4)CC3)nc2cc1Br	19.8%	?	nt	nt	9.5%	nt	nt	nt
CCOc1ccc(C2CC(=O)NC(NC(=O)c3cccc(Cl)c3)=N2)cc1 (stereo unspecified)	19.3%	nt	nt	?	0.8%	nt	nt	nt
CCN(CC)C(=O)CSc1nc2cc3c(cc2c(=O)n1Cc1ccc(OC)cc1)OCO3	20.7%	-9.0%[46.1 µM]	-1.8%	?	5.5%	?	5.6µM*	12.4%
Cc1ccc(-n2c(-c3ccc(Br)cc3)c[n+]3c2CCc2ccc4cccnc4c2-3)cc1	1.12µM*	2.31µM*!	-26.7%	6.51µM*	5.3%	2.51µM*	6.28µM*	14.1µM*
COc1cc(NC(=O)CN2c3ccccc3CC2C)cc(OC)c1OC (stereo unspecified)	-18.9%	?	3.0%	-9.8%	?	?	nt	nt
C=C(C)Cc1c(C)c(C#N)c2nc3ccccc3n2c1N1CCCCC1	-12.6%	-17.1%	5.8%	4.2%	-8.5%	?	14.1µM*	43.4%
CCN1CCN(C(=O)c2cc(-c3ccc(Cl)s3)nc3ccccc23)CC1	0.0%	nt	-14.5%	nt	?	-28.3%	nt	nt
CC(C)N(C(=S)Nc1cc(S(=O)(=O)N2CCOCC2)ccc1Cl)c1ccccc1	-1.6%	?	-1.3%	0.2%	-25.3%	2.7%	nt	nt
CN(CC(=O)Nc1cccc(F)c1)C(=O)c1sccc1-c1ccccc1	-15.2%	-19.2%[46.1 µM]	-1.8%	-19.8%	-2.5%	?	nt	nt
CCc1nn2cc(C(=O)c3ccccc3O)cnc2c1-c1ccc(F)cc1	0.0%	-31.4%	?	-13.2%	6.4%	?	11.2µM*	-10.0%
